Data taken from a collection of fitness landscapes (doi:10.1126/science.1257360).
Whole data set: some 140,000 sequences, median “enrichment ratio after two sorts for PhoP signalling” near 0, cut for the highest 2% near 11. What follows is part of a selection rich in the highest values, with near analogues and random picks from the rest.

B1: PhoQ; a variant is named by its letters at X, in order, P23837 (parent)
chain: MKKLLRLFFPLSLRVRFLLATAAVVLVLSLAYGMVALIGYSVSFDKTTFRLLRGESNLFYTLAKWENNKLHVELPENIDKQSPTMTLIYDENGQLLWAQRDVPWLMKMIQPDWLKSNGFHEIEADVNDTSLLLSGDHSIQQQLQEVREDDDDAEMTHSVAVNVYPATSRMPKLTIVVVDTIPVELKSSYMVWSWFIYVLSANLLLVIPLLWVAAWWSLRPIEALAKEVRELEEHNRELLNPATTRELTSLVRNLNRLLKSERERYDKYRTTLTDLTHSLKTPLXXLQXXLRSLRSEKMSVSDAEPVMLEQISRISQQIGYYLHRASMRGGTLLSRELHPVAPLLDNLTSALNKVYQRKGVNISLDISPEISFVGEQNDFVEVMGNVLDNACKYCLEFVEISARQTDEHLYIVVEDDGPGIPLSKREVIFDRGQRVDTLRPGQGVGLAVAREITEQYEGKIVAGESMLGGARMEVIFGRQHSAPKDE

Variants of: B1
Assay: enrichment ratio after two sorts for PhoP signalling (ratio (wild type AVST 3.29)); higher = more functional
Details: with PhoP (E. coli)
WERP was tested, and the enrichment ratio was at most 0.25.
FGLD was tested, and the enrichment ratio was at most 0.25.
WHSD showed an enrichment ratio of at most 0.25.
PARG was tested, and the enrichment ratio was at most 0.25.
SKNV showed an enrichment ratio of at most 0.25.
KDFC was tested, and the enrichment ratio was at most 0.25.
For AICG, the enrichment ratio was 8.42.
ITCG gave an enrichment ratio of at most 0.25.
Variant ATMG has an enrichment ratio of 16.2.
Work on ATCV yielded an enrichment ratio of 15.4.
Work on ATCG yielded an enrichment ratio of 16.1.
With TTTG the enrichment ratio was 7.1.
In the case of ATTG, the enrichment ratio is reported as 12.
With YTTG the enrichment ratio was at most 0.25.
ATMV was tested, and the enrichment ratio was 9.43.
With ATPI the enrichment ratio was 8.1.
Variant ATVG has an enrichment ratio of 6.86.
For ATIV, the enrichment ratio was 8.37.
With HMVR the enrichment ratio was at most 0.25.
For PPPT, the enrichment ratio was at most 0.25.
HYAC showed an enrichment ratio of at most 0.25.
With MRCY the enrichment ratio was at most 0.25.
ALEK was tested, and the enrichment ratio was at most 0.25.
QMAV showed an enrichment ratio of at most 0.25.
For HMTD, the enrichment ratio was at most 0.25.
With LMTS the enrichment ratio was 0.708.
YCYV showed an enrichment ratio of at most 0.25.
SCYS showed an enrichment ratio of 0.535.
QMGG showed an enrichment ratio of at most 0.25.
In the case of LLQC, the enrichment ratio is reported as at most 0.25.
ATMW showed an enrichment ratio of 26.9.
ATHW showed an enrichment ratio of at most 0.25.
With ATYD the enrichment ratio was at most 0.25.
In the case of ATMD, the enrichment ratio is reported as 27.9.
Variant ATNL has an enrichment ratio of 5.25.
ATGD showed an enrichment ratio of at most 0.25.
Work on ATPW yielded an enrichment ratio of at most 0.25.
ATCI was tested, and the enrichment ratio was 12.5.
ATPL was tested, and the enrichment ratio was 5.31.
With ATCK the enrichment ratio was 3.27.
ATCL was tested, and the enrichment ratio was 18.6.
Variant ATCA has an enrichment ratio of 5.9.
In the case of WGSP, the enrichment ratio is reported as at most 0.25.
For HYYD, the enrichment ratio was at most 0.25.
In the case of WSIS, the enrichment ratio is reported as at most 0.25.
Work on ITGG yielded an enrichment ratio of at most 0.25.
In the case of MSAK, the enrichment ratio is reported as at most 0.25.
Work on EGWA yielded an enrichment ratio of at most 0.25.
For DSML, the enrichment ratio was at most 0.25.
IFTF showed an enrichment ratio of at most 0.25.
PWYL was tested, and the enrichment ratio was at most 0.25.
ATCW gave an enrichment ratio of 11.3.
ADCW was tested, and the enrichment ratio was at most 0.25.
In the case of YTCW, the enrichment ratio is reported as at most 0.25.
With HMKN the enrichment ratio was at most 0.25.
NKTY was tested, and the enrichment ratio was at most 0.25.
In the case of AQYI, the enrichment ratio is reported as at most 0.25.
ANAY gave an enrichment ratio of 36.4.
With ANYI the enrichment ratio was at most 0.25.
For AKAY, the enrichment ratio was 13.6.
With ANNY the enrichment ratio was 6.43.
In the case of AHAY, the enrichment ratio is reported as 1.08.
NQAY showed an enrichment ratio of at most 0.25.
In the case of AIAY, the enrichment ratio is reported as 6.61.
AQAY showed an enrichment ratio of 15.2.
Variant CPSL has an enrichment ratio of at most 0.25.
QEVG was tested, and the enrichment ratio was at most 0.25.
FDGF was tested, and the enrichment ratio was at most 0.25.
In the case of HSWS, the enrichment ratio is reported as at most 0.25.
With NKSN the enrichment ratio was at most 0.25.
In the case of WFED, the enrichment ratio is reported as at most 0.25.
Work on WRFE yielded an enrichment ratio of at most 0.25.
With IQAV the enrichment ratio was at most 0.25.
NVMV showed an enrichment ratio of at most 0.25.
In the case of WLCH, the enrichment ratio is reported as at most 0.25.
With SLCH the enrichment ratio was 11.6.
For THCH, the enrichment ratio was 5.09.
Work on GTCH yielded an enrichment ratio of 4.08.
TTCH was tested, and the enrichment ratio was 15.
SHMH was tested, and the enrichment ratio was 3.
YTCH showed an enrichment ratio of 0.285.
With CTCH the enrichment ratio was at most 0.25.
For SHCH, the enrichment ratio was 16.
In the case of STCH, the enrichment ratio is reported as 12.6.
In the case of ITCH, the enrichment ratio is reported as at most 0.25.
KLCH showed an enrichment ratio of at most 0.25.
In the case of DCLL, the enrichment ratio is reported as at most 0.25.
With YWMV the enrichment ratio was at most 0.25.
Work on YISQ yielded an enrichment ratio of 0.456.
YEYI showed an enrichment ratio of at most 0.25.
RIQD showed an enrichment ratio of at most 0.25.
With APKL the enrichment ratio was at most 0.25.
In the case of KTLD, the enrichment ratio is reported as at most 0.25.
QTQN gave an enrichment ratio of at most 0.25.
LCCT showed an enrichment ratio of at most 0.25.
Work on EDCL yielded an enrichment ratio of at most 0.25.
Work on KEMG yielded an enrichment ratio of at most 0.25.
For STQL, the enrichment ratio was 17.1.
In the case of SAQL, the enrichment ratio is reported as 9.87.
KYQL was tested, and the enrichment ratio was at most 0.25.
For SMQL, the enrichment ratio was 12.1.
QEQL showed an enrichment ratio of at most 0.25.
SGQL was tested, and the enrichment ratio was 12.
SLQL showed an enrichment ratio of 5.85.
SQQL was tested, and the enrichment ratio was 2.28.
For SIQL, the enrichment ratio was 13.1.
NIQL was tested, and the enrichment ratio was at most 0.25.
Work on YTQL yielded an enrichment ratio of at most 0.25.
QLRC showed an enrichment ratio of at most 0.25.
In the case of KRKR, the enrichment ratio is reported as at most 0.25.
YDDH was tested, and the enrichment ratio was at most 0.25.
With EAQW the enrichment ratio was at most 0.25.
Work on TNTH yielded an enrichment ratio of 1.01.
TNTD showed an enrichment ratio of at most 0.25.
With TNTA the enrichment ratio was 10.1.
For TNTS, the enrichment ratio was 13.4.
In the case of TNNK, the enrichment ratio is reported as at most 0.25.
For TNTI, the enrichment ratio was 15.8.
For TNTK, the enrichment ratio was at most 0.25.
TNIC gave an enrichment ratio of at most 0.25.
TNTC was tested, and the enrichment ratio was 11.6.
Work on WEHT yielded an enrichment ratio of at most 0.25.
FCPF showed an enrichment ratio of at most 0.25.
With IDMQ the enrichment ratio was at most 0.25.
VSQK showed an enrichment ratio of at most 0.25.
AICQ gave an enrichment ratio of 3.77.
With MKCQ the enrichment ratio was at most 0.25.
Variant TKCQ has an enrichment ratio of 11.7.
AWCQ showed an enrichment ratio of at most 0.25.
AKCQ was tested, and the enrichment ratio was 19.1.
For HKCQ, the enrichment ratio was at most 0.25.
For PWVC, the enrichment ratio was at most 0.25.
For KKCL, the enrichment ratio was 1.66.
TKCL gave an enrichment ratio of 14.6.
In the case of AKCV, the enrichment ratio is reported as 3.07.
TKCV was tested, and the enrichment ratio was 30.6.
In the case of TKCE, the enrichment ratio is reported as 7.83.
GGMT was tested, and the enrichment ratio was at most 0.25.
HKCL was tested, and the enrichment ratio was 3.32.
TKCS was tested, and the enrichment ratio was 13.2.
KKCV was tested, and the enrichment ratio was at most 0.25.
MMCL gave an enrichment ratio of 4.1.
In the case of TKCI, the enrichment ratio is reported as 10.8.
MKCL gave an enrichment ratio of 16.5.
In the case of SKMP, the enrichment ratio is reported as at most 0.25.
GFDT gave an enrichment ratio of at most 0.25.
Work on WRTW yielded an enrichment ratio of at most 0.25.
Work on DDAA yielded an enrichment ratio of at most 0.25.
With ARFW the enrichment ratio was at most 0.25.
SPAC gave an enrichment ratio of at most 0.25.
With NGAC the enrichment ratio was at most 0.25.
Work on VHAC yielded an enrichment ratio of at most 0.25.
With AEYS the enrichment ratio was 1.65.
KYAC was tested, and the enrichment ratio was at most 0.25.
For KKAC, the enrichment ratio was at most 0.25.
Work on AIAC yielded an enrichment ratio of 19.1.
GGAC was tested, and the enrichment ratio was at most 0.25.
TGAC was tested, and the enrichment ratio was 11.4.
AEFC gave an enrichment ratio of 6.7.
With SIAC the enrichment ratio was 13.
In the case of AEAC, the enrichment ratio is reported as 43.5.
For MDLS, the enrichment ratio was at most 0.25.
WPPG showed an enrichment ratio of at most 0.25.
Work on LANA yielded an enrichment ratio of at most 0.25.
Work on GFDD yielded an enrichment ratio of at most 0.25.
In the case of LCAI, the enrichment ratio is reported as at most 0.25.
For VLNL, the enrichment ratio was at most 0.25.
Work on RIAC yielded an enrichment ratio of at most 0.25.
With AKAC the enrichment ratio was 19.7.
For AAAC, the enrichment ratio was at most 0.25.
Work on WIAC yielded an enrichment ratio of at most 0.25.
In the case of TIAC, the enrichment ratio is reported as 12.1.
ADAC showed an enrichment ratio of 0.792.
MYGT was tested, and the enrichment ratio was at most 0.25.
Variant TEWY has an enrichment ratio of 0.326.
With MPYR the enrichment ratio was at most 0.25.
YTMQ was tested, and the enrichment ratio was 0.469.
Variant TTMQ has an enrichment ratio of 30.4.
Variant TTHP has an enrichment ratio of at most 0.25.
With GYMQ the enrichment ratio was at most 0.25.
LTQQ was tested, and the enrichment ratio was at most 0.25.
In the case of TTQQ, the enrichment ratio is reported as 21.5.
For TTHQ, the enrichment ratio was 26.2.
Work on ITQQ yielded an enrichment ratio of at most 0.25.
YTHQ showed an enrichment ratio of at most 0.25.
With YIIQ the enrichment ratio was at most 0.25.
QERY gave an enrichment ratio of at most 0.25.
In the case of QQLY, the enrichment ratio is reported as at most 0.25.
CLCR gave an enrichment ratio of at most 0.25.
Work on VMKE yielded an enrichment ratio of at most 0.25.
For VTRG, the enrichment ratio was at most 0.25.
QNQF gave an enrichment ratio of at most 0.25.
For CTLS, the enrichment ratio was at most 0.25.
TTLS was tested, and the enrichment ratio was 15.1.
Work on YTLS yielded an enrichment ratio of 4.88.
In the case of TTLA, the enrichment ratio is reported as 16.9.
TTPI showed an enrichment ratio of 4.3.
In the case of YTLT, the enrichment ratio is reported as at most 0.25.
ITLT was tested, and the enrichment ratio was at most 0.25.
In the case of TTLT, the enrichment ratio is reported as 15.8.
YTLA was tested, and the enrichment ratio was 4.01.
